The list is not random: actives were taken first. Their share in the collection is about 2.7%.
LDHA inh – LDHA (human) enzyme inhibition | activity change, % (values are at about 110 or 230 µM) | AID 1347041 | purified LDHA, NADH/diaphorase-resazurin fluorescence; hits give low values | 480,000 compounds, 0.15% hits; in the data active = activity change below about -30%; inconclusive = mostly about -25% to -30%
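Enzyme activity of human lactate dehydrogenase 5 (2 nM; 0.06 mM NADH, 0.2 mM pyruvate, 5 min, RT) is measured via a resazurin/diaphorase fluorescence readout of residual NADH.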
Nrf2 activator – activators of Nrf2 (ARE) signaling. Potency, µM (titrated, usually from 46.1 µM), usual class: activators. AID 624171. AREc32 ARE-luciferase reporter (MCF7-derived line), luminescence, 24 h. 410,000 compounds, 0.31% hits; also: nearly all actives have a fitted effect of over 65% in size
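For detection, Steady-Glo was added and plates sat 30 min at RT; before that, AREc32_Fluc cells grown overnight in OPTI-MEM/5% FBS had been treated with 23 nL compound for 24 hr at 37 deg C.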
ALOX12 inh – inhibitors of human 12S-lipoxygenase ALOX12; 580,000 compounds, 1.1% hits; purified 12hLO, xylenol orange hydroperoxide absorbance; Potency, µM (doses to about 108 µM), most hits filed as inhibitors; P18054
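Purified human 12hLO at 150 nM in 25 mM Hepes, 0.01% Triton X-100, pH 7.0, preincubated 15 min at room temperature with compound. Reaction started with 40 uM arachidonic acid, 30 min at room temperature. Hydroperoxide measured by Fe-xylenol orange, 573/405 nm absorbance ratio.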
Nrf2 inh – Nrf2 pathway inhibition. A549 ARE-Fluc reporter, luciferase luminescence, 18-24 h. Potency, µM (series often up to 46 µM), actives largely listed as inhibitors. 360,000 compounds, 2.1% hits. AID 504444; also: nearly all actives have a fitted effect of over 60% in size
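Nrf2 activity is the BugLite luminescence, read 15 min after reagent at room temperature, following CellTiter-Fluor cytotoxicity readout (30 min, 37C). Compound titrations were applied for 18-24 h to 5000 A549 ARE_Fluc cells/well in 5% FBS OPTI-MEM.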
A549 viability – kills or reduces viability of A549 cells in Nrf2 counter-screen | A549 ARE-Fluc cells, CellTiter-Fluor viability, 18-24 h | Potency, µM (doses to about 46 µM), usual class: inhibitors | 390,000 compounds, 0.16% hits
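A549 ARE-Fluc cells in 5% FBS OPTI-MEM, 5000 cells/well, rested 2 h then exposed to compounds in concentration-response for 18-24 h at 37 °C. Viability by CellTiter-Fluor fluorescence (Ex 405/Em 525) after 30 min; luciferase luminescence (BugLite, 15 min, RT) read afterwards.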
ERG-DNA inh – ERG Ets/DNA interaction inhibition | P11308 | AID 624246 | fluorescence polarization, His-ERG Ets domain / labelled DNA | Potency, µM (top dose mostly 76.9 µM), hits mostly inhibitors | 370,000 compounds, 0.028% hits; active = well fitted inhibition curve with a large enough effect in the polarisation, with a control signal flat; inconclusive = small, poorly fitted or top-dose-only effect, or effect the other way, or a change in a side signal; inactive = no such curve, though single readings can be large or run the other way; the % refers to the polarisation;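 also: polarization taken with two DNA probes labelled with fluorescein and Texas red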
Target sequence (P11308 whole entry, looked up, the tested form may be a part): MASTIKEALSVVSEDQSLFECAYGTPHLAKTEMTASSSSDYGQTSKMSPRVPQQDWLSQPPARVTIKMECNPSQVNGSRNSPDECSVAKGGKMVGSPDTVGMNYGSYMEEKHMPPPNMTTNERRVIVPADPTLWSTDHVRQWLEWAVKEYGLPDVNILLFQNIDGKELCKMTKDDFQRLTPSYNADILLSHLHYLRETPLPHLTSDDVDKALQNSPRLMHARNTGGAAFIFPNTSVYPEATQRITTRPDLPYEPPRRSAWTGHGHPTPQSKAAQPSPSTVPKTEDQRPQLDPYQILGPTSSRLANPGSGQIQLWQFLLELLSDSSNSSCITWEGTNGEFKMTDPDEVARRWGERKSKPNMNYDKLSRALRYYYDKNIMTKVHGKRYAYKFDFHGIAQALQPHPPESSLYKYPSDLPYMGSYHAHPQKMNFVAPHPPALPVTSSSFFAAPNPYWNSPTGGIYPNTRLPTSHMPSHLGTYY
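His-tagged ERG Ets domain (1 uM in the protein solution; 300mM KCl, 50mM Tris-HCl, 1mM EDTA, 1mM DTT, pH 7.5) received compound, then a probe mix of 5 nM fluorescein-DNA and 100nM Texas-615-DNA. Fluorescence polarization was read for both dyes.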
Hits are given with their value; 0 = inactive; ? = inconclusive; - = no result shown; ! = not confirmed by another sample. Unless noted, calls follow the shape of the dose curve; as a rule, active = well fitted curve in the direction sought with a large enough effect; inconclusive = small, poorly fitted or top-dose-only effect, or another doubt; inactive = no such curve, though single readings can be large; an effect the other way counts as inactive or inconclusive.

SMILES	LDHA inh	Nrf2 activator	ALOX12 inh	Nrf2 inh	A549 viability	ERG-DNA inh
CCc1ccc(OCC(=O)NNC(=S)NC(=O)C2CC2)c(Br)c1	0	0	?	6.51µM	0	0
CCOC(=O)/C=C(\C)N1N=C(c2ccccc2)CC1c1ccccc1 (configuration not stated)	0	12.6µM	0	?	0	0
C[n+]1cccc(C(=O)NCC2CCCO2)c1 (configuration not stated)	0	0	16µM	0	0	0
CCCN(CCC)C(=O)c1cc2sc3ccccc3c2s1	0	-	5.01µM	-	-	-
CCCCCNC(=O)C(c1ccccc1F)n1c(=O)c(-c2ccco2)nc2ccccc21 (configuration not stated)	0	-	20µM	-	-	-
CC1=C(C)C(C)=C(C#N)C(=C(C#N)C#N)N1	0	0	1.12µM	0	0	0
O=C(NC(=S)Nc1ccc2c(c1)OCO2)c1ccc(Cl)cc1	0	0	0	?	0	0
CN(c1ccccc1)S(=O)(=O)c1cccc(NC(=O)c2cccc(C#N)c2)c1	0	0	0	?	?	0
CCOC(=O)CNC(=O)c1cc(-c2ccc(Cl)cc2)nc2ccccc12	0	-	0	-	-	-
Cc1cc(OC(=O)c2ccco2)c(Sc2ccccc2[N+](=O)[O-])c(=O)o1	-106	0	-	0	0	0
CCOC(=O)[C@]12CCC=C1N(Cc1ccc3c(c1)OCO3)C(=O)[C@H](CC(=O)NCCCCc1ccccc1)C2	0	0	0	-	-	-
Cc1cc(C(F)(F)F)n2nc(C(=O)O)c(Cl)c2n1	0	0	45µM	0	0	0
CN(C(=O)c1cccc(NC(=O)Cc2cccc([N+](=O)[O-])c2)c1)C1CCCC1	0	0	0	10µM	0	0
CNC(=O)c1cccc(NC(=O)CSCc2csc(-c3ccc(C(C)C)cc3)n2)c1	0	-	0	-	-	-
O=C(Nc1ccc(N2CCN(C(=O)c3cccs3)CC2)cc1)c1cccc(F)c1	0	0	?	?	0	0
Cc1[nH]c2ccc(C(=O)Nc3ccc(-c4nccs4)cc3)cc2c1C	0	-	0	-	-	-
COc1ccc(NC(=O)Cn2nnc(C(=O)NCc3cccs3)c2N)c(OC)c1	0	0	0	18µM	?	0
Cc1cccc(C(=O)NNC(=S)NC(=O)/C=C/c2ccccc2)c1	0	-	?	-	-	-
Cc1cc(C)c(NC(=S)NC(=O)c2ccc(-c3ccccc3)cc2)c(C)c1	0	0	22.4µM	?	0	0
Cc1ccc(/C=C2/NC(=O)N(Cc3ccc(Br)cc3)C2=O)o1	0	0	44.7µM	0	?	0
CCC(C)NS(=O)(=O)c1cccc2cc(C)cnc12 (configuration not stated)	0	-	?	-	-	-
Cc1cccc(NC(=O)C2CCN(S(=O)(=O)c3cccc4nsnc34)CC2)c1	0	0	0	?	0	0
Cc1cc(Br)ccc1NC(=O)CNC(=O)c1cc(=O)c2ccccc2o1	0	-	?	-	-	-
Cc1cc(C2=NNC(=NC3CC3)SC2)c(C)n1-c1ccccc1	0	0	0	6.51µM	0	0
CCCNC(=S)N1CCN(c2nc(-c3cccc(OC)c3)cs2)CC1	0	0	0	?	0	0
SMILES	LDHA inh	Nrf2 activator	ALOX12 inh	Nrf2 inh	A549 viability	ERG-DNA inh
COc1ccc(-c2ccc3c(c2)[C@@H]2C[C@H](N(C)C(=O)C(C)(C)C)[C@H]([C@H](C)O)C(=O)N2CC3)cc1	0	0	11.2µM	0	0	0
CCOC(=O)Cc1ccc(NC(=O)N2CCC(CN3CCc4ccccc4C3)CC2)cc1	?	-	0	-	-	-
COc1ccc(OC)c(C(=O)COC(=O)c2ccc(C)o2)c1	0	13µM	0	0	0	0
CC(=O)N1CCN(c2cc(N3CCc4ccccc4C3)c(F)cc2[N+](=O)[O-])CC1	0	0	0	23.1µM	?	0
Cc1ccc(Cc2c(-c3ccc(Br)cc3)nc3ccc(Cl)cn23)cc1	0	0	35µM	-	-	-
O=C(Nc1ccccc1F)C(=O)Nc1cccc2ccccc12	0	0	0	?	0	0
Cc1cccc(OCC(=O)N2CCC3(CC2)NC(=O)N(c2ccc(F)cc2)N3)c1	-	-	4.47µM	-	-	-
CCOC(=O)c1cc(-c2ccco2)nc2c1c(C)nn2-c1ccccc1Cl	0	-	32µM	-	-	-
COC(=O)/C(=C\C(C#N)=C/N(C)C)C(C)=O	0	-	?	-	-	-
COc1ccc(C2C(C#N)=C(N)Oc3cc(C)n(Cc4ccc5c(c4)OCO5)c(=O)c32)cc1 (configuration not stated)	0	-	0	-	-	-
Cn1ccc2c(C(=O)N3CCC(C(N)=O)CC3)cccc21	0	-	0	-	-	-
CCc1ccc(OCCn2ccnc2)cc1	0	0	?	0	0	0
Fc1ccc(-n2nnc(-c3nccs3)n2)cc1	0	0	11µM	?	0	0
Cc1noc(/C=C/Nc2ccc(F)cc2F)c1[N+](=O)[O-]	0	2.8µM	0	0	0	?
O=C(NCc1ccccc1)c1csc(N2CCN(c3ccc(Cl)cc3)CC2)n1	-	-	0	-	-	-
O=Cc1ccc(OCc2ccc(Cl)cc2Cl)cc1	0	-	?	-	-	-
Cc1ccc(CNc2nc(N)c([N+](=O)[O-])c(Nc3ccc(Cl)cc3)n2)cc1	0	-	0	-	-	-
c1coc(CNCCCN2CCCCC2)c1	0	-	?	-	-	-
COc1ccc(C(=O)Oc2cccc(Nc3ncnc4ccccc34)c2)cc1OC	0	0	0	?	0	-
Cn1c(CN2CCOC[C@H]2c2ncc(-c3ccc(Cl)cc3)[nH]2)nc2ccccc21	-	-	35µM	-	-	-
Cc1ccc(NC(=O)Cc2nc(-c3c[nH]c(C(=O)N4CCCC4)c3)cs2)c(C)c1	0	0	?	21µM	0	0
O=C(NCC(F)(F)F)c1cccc(NC(=O)c2cccc3cccnc23)c1	0	-	0	-	-	-
COc1ccc(-c2csc(NC(=O)c3ccccc3NS(=O)(=O)c3ccc(C)cc3)n2)cc1	0	0	?	16.4µM	?	-
CCOC(=O)c1nc2cc(C)c(C)cc2nc1NCc1ccco1	0	-	?	-	-	-
Cc1ccccc1CC(C)Nc1ccc(C#N)cn1 (configuration not stated)	0	-	?	-	-	-
Clc1cccc(Cl)c1CO/N=C/c1c(-c2ccccc2)nc2n1CCS2	0	0	0	18.4µM	0	0
N#Cc1c(-c2ccc(C(=O)c3ccc(O)cc3)cc2)no[n+]1[O-]	0	-	-	-	-	-
CN(c1ccc(C(=O)Nc2cccc(O)c2)cc1)S(=O)(=O)c1ccccc1	0	0	0	0	0	0
Cc1cc2c(cc1C)CSC(c1c(O)ccc3cc(Br)ccc13)SC2	0	-	0.79µM	-	-	-

Bioassay records as filed in PubChem BioAssay.
